How the values were obtained:
[1] = target: Serine/threonine-protein kinase 26 (Homo sapiens) (UniProt Q9P289); conditions: at 1 µM;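 note: mean inhibition of MST4 kinase activity, reported from the GSK PKIS inhibitor-set screening panel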
[2] = target: Serine/threonine-protein kinase PAK 1 (Homo sapiens) (UniProt Q13153); conditions: at 0.1 µM
[3] = target: Serine/threonine-protein kinase PAK 1 (Homo sapiens) (UniProt Q13153); conditions: at 1 µM
[4] = target: Serine/threonine-protein kinase PAK 2 (Homo sapiens) (UniProt Q13177); conditions: at 0.1 µM
[5] = target: Serine/threonine-protein kinase PAK 2 (Homo sapiens) (UniProt Q13177); conditions: at 1 µM
[6] = target: Serine/threonine-protein kinase PAK 3 (Homo sapiens) (UniProt O75914); conditions: at 0.1 µM
[7] = target: Serine/threonine-protein kinase PAK 3 (Homo sapiens) (UniProt O75914); conditions: at 1 µM
[8] = target: Serine/threonine-protein kinase PAK 5 (Homo sapiens) (UniProt Q9P286); conditions: at 0.1 µM
[9] = target: Serine/threonine-protein kinase PAK 5 (Homo sapiens) (UniProt Q9P286); conditions: at 1 µM
[10] = target: Serine/threonine-protein kinase PAK 6 (Homo sapiens) (UniProt Q9NQU5); conditions: at 1 µM
[11] = system: Tyrosine-protein kinase ABL1 (Homo sapiens), P00519 [E255K]; conditions: at 0.1 µM
[12] = system: Tyrosine-protein kinase ABL1 (Homo sapiens), P00519 [E255K]; conditions: at 1 µM
[13] = system: Tyrosine-protein kinase ABL1 (Homo sapiens), P00519 [H396P]; conditions: at 0.1 µM
[14] = system: Tyrosine-protein kinase ABL1 (Homo sapiens), P00519 [H396P]; conditions: at 1 µM
[15] = system: Tyrosine-protein kinase ABL1 (Homo sapiens), P00519 [M351T]; conditions: at 0.1 µM
[16] = system: Tyrosine-protein kinase ABL1 (Homo sapiens), P00519 [M351T]; conditions: at 1 µM
[17] = system: Tyrosine-protein kinase ABL1 (Homo sapiens), P00519 [Q252H]; conditions: at 0.1 µM
[18] = system: Tyrosine-protein kinase ABL1 (Homo sapiens), P00519 [Q252H]; conditions: at 1 µM
[19] = system: Tyrosine-protein kinase ABL1 (Homo sapiens), P00519 [T315I]; conditions: at 0.1 µM
[20] = target: Serine/threonine-protein kinase PAK 6 (Homo sapiens) (UniProt Q9NQU5); conditions: at 0.1 µM

Serine/threonine-protein kinase PAK 3 (Homo sapiens), sequence (O75914 whole entry, looked up): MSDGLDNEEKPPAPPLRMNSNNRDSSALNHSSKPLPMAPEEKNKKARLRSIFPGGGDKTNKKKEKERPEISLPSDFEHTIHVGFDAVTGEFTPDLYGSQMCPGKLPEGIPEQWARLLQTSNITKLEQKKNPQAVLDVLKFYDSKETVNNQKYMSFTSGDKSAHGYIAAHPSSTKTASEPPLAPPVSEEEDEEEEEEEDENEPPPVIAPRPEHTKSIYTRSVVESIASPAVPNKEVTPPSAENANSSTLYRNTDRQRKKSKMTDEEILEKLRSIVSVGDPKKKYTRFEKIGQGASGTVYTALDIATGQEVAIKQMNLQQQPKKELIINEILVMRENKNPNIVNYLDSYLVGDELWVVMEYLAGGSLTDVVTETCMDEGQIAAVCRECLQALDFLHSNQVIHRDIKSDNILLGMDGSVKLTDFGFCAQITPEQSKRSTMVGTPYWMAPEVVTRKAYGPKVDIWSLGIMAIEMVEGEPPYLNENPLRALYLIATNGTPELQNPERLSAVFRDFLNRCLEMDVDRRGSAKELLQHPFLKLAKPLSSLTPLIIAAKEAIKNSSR
Serine/threonine-protein kinase 26 (Homo sapiens), sequence (Q9P289 2-416 limits assumed): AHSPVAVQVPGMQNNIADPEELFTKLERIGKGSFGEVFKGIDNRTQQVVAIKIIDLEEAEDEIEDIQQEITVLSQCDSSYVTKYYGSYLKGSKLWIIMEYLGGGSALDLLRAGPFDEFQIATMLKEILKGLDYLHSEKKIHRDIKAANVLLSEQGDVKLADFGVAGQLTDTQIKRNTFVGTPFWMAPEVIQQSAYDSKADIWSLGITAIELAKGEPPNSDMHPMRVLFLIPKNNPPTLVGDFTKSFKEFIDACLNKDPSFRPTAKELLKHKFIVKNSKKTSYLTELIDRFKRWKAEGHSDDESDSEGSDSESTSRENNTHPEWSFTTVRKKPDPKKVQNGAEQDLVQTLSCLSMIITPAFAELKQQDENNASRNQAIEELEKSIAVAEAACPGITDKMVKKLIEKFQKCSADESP
Serine/threonine-protein kinase PAK 1 (Homo sapiens), sequence (Q13153 whole entry): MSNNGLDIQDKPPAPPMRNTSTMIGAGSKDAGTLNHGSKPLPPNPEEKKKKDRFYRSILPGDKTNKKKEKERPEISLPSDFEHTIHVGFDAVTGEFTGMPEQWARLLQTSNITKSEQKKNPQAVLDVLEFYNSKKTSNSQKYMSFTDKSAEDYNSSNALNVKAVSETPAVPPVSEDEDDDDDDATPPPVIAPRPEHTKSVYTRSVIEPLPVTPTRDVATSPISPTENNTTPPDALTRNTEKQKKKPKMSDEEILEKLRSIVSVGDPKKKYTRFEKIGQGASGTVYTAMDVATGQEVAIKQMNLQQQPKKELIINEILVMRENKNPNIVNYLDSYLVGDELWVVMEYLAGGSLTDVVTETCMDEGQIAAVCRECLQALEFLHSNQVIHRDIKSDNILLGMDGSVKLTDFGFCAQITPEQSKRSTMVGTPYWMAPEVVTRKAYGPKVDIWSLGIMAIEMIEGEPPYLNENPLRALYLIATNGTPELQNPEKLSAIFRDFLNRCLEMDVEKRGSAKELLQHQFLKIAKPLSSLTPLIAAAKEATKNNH
Serine/threonine-protein kinase PAK 6 (Homo sapiens), sequence (Q9NQU5 whole entry, looked up): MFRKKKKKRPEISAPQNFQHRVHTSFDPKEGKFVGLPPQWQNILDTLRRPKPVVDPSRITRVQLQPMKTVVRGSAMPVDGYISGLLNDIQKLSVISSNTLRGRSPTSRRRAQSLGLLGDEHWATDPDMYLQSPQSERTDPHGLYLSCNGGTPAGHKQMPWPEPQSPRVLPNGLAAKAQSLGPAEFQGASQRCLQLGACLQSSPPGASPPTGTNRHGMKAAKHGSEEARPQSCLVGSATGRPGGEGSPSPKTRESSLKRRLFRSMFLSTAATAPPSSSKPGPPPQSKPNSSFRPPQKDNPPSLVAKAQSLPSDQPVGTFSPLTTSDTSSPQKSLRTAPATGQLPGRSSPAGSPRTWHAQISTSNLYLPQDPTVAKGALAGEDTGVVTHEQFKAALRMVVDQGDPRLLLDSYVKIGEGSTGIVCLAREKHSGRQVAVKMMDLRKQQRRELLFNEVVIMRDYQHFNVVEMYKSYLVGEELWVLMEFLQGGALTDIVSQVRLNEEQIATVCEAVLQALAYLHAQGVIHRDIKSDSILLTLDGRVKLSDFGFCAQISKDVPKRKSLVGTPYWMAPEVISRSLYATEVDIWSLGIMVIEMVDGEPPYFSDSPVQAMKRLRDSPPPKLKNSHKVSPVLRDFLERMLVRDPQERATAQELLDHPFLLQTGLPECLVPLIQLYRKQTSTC
Serine/threonine-protein kinase PAK 5 (Homo sapiens), sequence (Q9P286 whole entry, looked up): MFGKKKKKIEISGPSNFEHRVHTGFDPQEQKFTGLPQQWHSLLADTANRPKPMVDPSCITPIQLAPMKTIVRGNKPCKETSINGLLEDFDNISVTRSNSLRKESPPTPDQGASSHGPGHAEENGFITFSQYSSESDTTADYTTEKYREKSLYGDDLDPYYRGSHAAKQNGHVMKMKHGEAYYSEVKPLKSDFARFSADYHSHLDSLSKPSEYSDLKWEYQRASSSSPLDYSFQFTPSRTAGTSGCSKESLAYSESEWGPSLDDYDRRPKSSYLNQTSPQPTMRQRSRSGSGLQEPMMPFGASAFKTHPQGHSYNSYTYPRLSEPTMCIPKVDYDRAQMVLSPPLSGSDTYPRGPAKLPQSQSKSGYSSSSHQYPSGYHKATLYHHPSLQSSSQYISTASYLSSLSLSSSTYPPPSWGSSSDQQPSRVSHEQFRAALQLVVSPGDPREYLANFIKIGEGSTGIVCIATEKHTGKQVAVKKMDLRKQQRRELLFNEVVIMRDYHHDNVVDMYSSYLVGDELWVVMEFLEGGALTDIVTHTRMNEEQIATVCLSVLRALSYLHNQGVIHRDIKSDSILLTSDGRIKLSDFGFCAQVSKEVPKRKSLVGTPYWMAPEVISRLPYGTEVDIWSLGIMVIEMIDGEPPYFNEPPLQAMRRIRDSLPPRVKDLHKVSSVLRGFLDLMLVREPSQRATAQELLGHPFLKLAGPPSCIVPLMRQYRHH
Serine/threonine-protein kinase PAK 2 (Homo sapiens), sequence (Q13177 whole entry): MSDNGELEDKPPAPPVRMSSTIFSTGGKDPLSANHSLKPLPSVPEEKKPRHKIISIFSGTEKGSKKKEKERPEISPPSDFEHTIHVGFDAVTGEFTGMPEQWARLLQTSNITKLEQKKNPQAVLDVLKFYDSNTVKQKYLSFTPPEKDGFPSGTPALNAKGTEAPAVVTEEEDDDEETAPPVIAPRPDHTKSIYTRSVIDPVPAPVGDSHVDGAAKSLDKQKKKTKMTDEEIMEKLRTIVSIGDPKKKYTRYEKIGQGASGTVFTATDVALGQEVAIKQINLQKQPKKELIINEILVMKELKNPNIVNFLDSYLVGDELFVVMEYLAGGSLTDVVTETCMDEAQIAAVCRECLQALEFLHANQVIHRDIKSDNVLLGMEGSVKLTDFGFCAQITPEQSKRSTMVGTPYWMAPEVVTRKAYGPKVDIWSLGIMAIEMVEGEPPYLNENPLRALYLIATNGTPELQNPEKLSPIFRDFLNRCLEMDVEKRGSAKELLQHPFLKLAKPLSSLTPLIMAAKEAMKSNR

Compound | inhibition [1] | inhibition [2] | inhibition [3] | inhibition [4] | inhibition [5] | inhibition [6] | inhibition [7] | inhibition [8] | inhibition [9] | inhibition [10] | inhibition [11] | inhibition [12] | inhibition [13] | inhibition [14] | inhibition [15] | inhibition [16] | inhibition [17] | inhibition [18] | inhibition [19] | inhibition [20]
COc1ccccc1Nc1ncc(-c2ccccc2)o1 | 0.41% | 10.5% | 12.7% | 1.73% | 1.5% | 6.21% | 6.38% | -2.83% | -2.65% | -9.8% | 3.77% | 8% | 6.53% | 15.2% | 2.78% | 10.8% | 5.47% | 9.74% | 2.77% | –
O=C1Nc2ccc(C(=O)c3ccco3)cc2C1=Cc1cc(Cl)c(O)c(Cl)c1 | 21.4% | 1.1% | 3.96% | 1.29% | 0.81% | 2.57% | 3.42% | 0.93% | 5.07% | 0.19% | 3.7% | 15.1% | 3.27% | 13.7% | 3.29% | 12.9% | 5.53% | 17.7% | 3.59% | 1.03%
CCn1c(-c2nonc2N)nc2c(N3CCCC3)nccc21 | 0.92% | 3.59% | -4.47% | -2.37% | -1.78% | -2.72% | -1.25% | -6.88% | – | 0.23% | -0.9% | -0.63% | 0.1% | -1.53% | 1.28% | -0.55% | 1.69% | -0.47% | -0.16% | 8.95%
CCn1c(-c2nonc2N)nc2cncc(C(=O)N3CCNCC3)c21 | 1.91% | 9.41% | 15.3% | 3.6% | 4.45% | 7.27% | 9.28% | 6.95% | 8.13% | 0.53% | -1.75% | 4.64% | 4.85% | 4.82% | -1.66% | -0.43% | 3.41% | 4.95% | 1.64% | -5.05%
CS(=O)(=O)CCN(CC#N)Cc1ccc(-c2ccc3ncnc(Nc4ccc(OCc5cccc(F)c5)c(Cl)c4)c3c2)o1 | 0.46% | 1.88% | 4.88% | 0.62% | 0.16% | 2.04% | 4.29% | 0.28% | -0.85% | -7.94% | 0.94% | 1% | 1.77% | 1.89% | 0.73% | 0.36% | 0.95% | 0.42% | -0.08% | -6.8%
CCN1CCC(CC(=O)Nc2n[nH]c3nc(-c4cccs4)c(Br)cc23)CC1 | 12% | -4.19% | -3.71% | -2.22% | -2.2% | -1.67% | -3.03% | 0.15% | 16.4% | -1.76% | -1.62% | 2.21% | -0.27% | 8.03% | -0.05% | 4.95% | 0.92% | 11.6% | 3.23% | –
COc1ccc(-c2ccncc2)cc1C(N)=O | -5.1% | 4.54% | 10% | 2.37% | 3.02% | 5.3% | 10.3% | 5.08% | 8.05% | – | 2.26% | 3.56% | 4.08% | 3.48% | -0.68% | -0.45% | 3.19% | 2.33% | 2.27% | -8.8%
NCc1ccc(-c2nc(-c3ccc(Cl)c(O)c3)c(-c3ccncc3)[nH]2)cc1 | 0.12% | 1.09% | 2.83% | -1.23% | -1.01% | -0.7% | -0.37% | – | -6.81% | 0.88% | 7.57% | 43.3% | 9.07% | 48.9% | 11.2% | 43.9% | 7.54% | 38.4% | 3.08% | 7.6%
Cc1cc(O)cc(C)c1/C=C/c1cncc(-c2nn[nH]n2)c1 | 0.45% | 6.83% | 7.1% | 2.28% | 2.67% | 4.55% | 5.43% | 1.47% | -1.45% | -4.74% | 17.8% | 79.3% | 21.5% | 79.8% | 17.1% | 79.9% | 23.1% | 81.6% | 2.2% | 7.17%
NS(=O)(=O)c1cccc(-c2ccc3c(NC(=O)C4CC4)n[nH]c3c2)c1 | – | -1.17% | 0.04% | -1.52% | -1.15% | -2.1% | -0.67% | 7.33% | -5.95% | -8.66% | 1.26% | 7.94% | 3.4% | 21.7% | 7.02% | 20.2% | 2.5% | 9.03% | 3.32% | 2.48%
CCn1c(-c2nonc2N)nc2cncc(C(=O)N3CC[C@H](N)C3)c21 | 1.04% | 10.1% | 8.87% | 1% | 1.51% | 5.01% | 4.59% | – | 0.61% | 3.33% | 3.58% | 2.43% | 5.83% | 2.94% | 2.2% | -0.9% | 4.86% | 2.19% | 2.09% | -1.48%
CNC(=O)c1cncc(/C=C/c2c(Cl)cccc2Cl)c1 | -0.15% | 4.17% | 11% | 1.59% | 0.88% | 4.45% | 5.48% | 5.92% | 6.55% | -7.96% | 3.46% | 33.3% | 9.69% | 47.2% | 6.02% | 42.2% | 8.15% | 41.9% | -0.11% | –
CCCN1CCC=C(c2ccc(Nc3nc(Nc4ccccc4C(N)=O)c4cc[nH]c4n3)c(C)c2)C1 | -1.15% | 8.77% | 12.7% | 2.2% | 3.03% | 5% | 6.44% | 6.43% | 14.2% | -5.41% | -0.02% | 5.11% | 2.87% | 7.11% | 1.17% | 5.02% | 3.91% | 8.95% | 1.37% | –
O=C1NC(=O)C(c2cccc(Cl)c2)=C1Nc1ccc(O)c(Cl)c1 | 11.2% | 2.76% | 4.48% | 0.61% | -0.45% | 1.1% | 1.4% | – | – | -3.45% | 0.46% | -0.55% | 1.43% | 1.01% | -0.1% | 1.15% | -0.15% | 2.63% | 1.14% | 3.63%

Source: ChEMBL document CHEMBL1961873, “Compounds: GSK PKIS; Assays: Nanosyn kinase panel” (2012)
